The results in this text go back to the supplement of paper PMC6555819.

One assay deals with PPARg DBDmut IVT, anti-PPARg (DBD mutation: PPARg1 K132A/R137A, NR concentration 270 nM). Briefly: PBM binding z-score (relative to random genomic background probes); higher = stronger binding; sequences stand for … in GC…GCGATTGACAGCGTAGAATGAAGG
The gist of the method:
(§1)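 Binding z-scores were set against random background probes. The data came from custom Agilent 4×180K protein-binding microarrays carrying double-stranded probes with 34-nt variable regions, incubated 1 h with ligand-free nuclear receptor dimers. Partner-specific antibodies detected binding, and scanned fluorescence was regression-normalized.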
Consider CCCACTGGGGCATAAGGTTACCATAAGCCAGCCC, for which the PBM binding z-score was -0.412.

GCTTACGGGTCAAACGTTATAGCATGAATAGAAT returned a PBM binding z-score of 1.38.

As to TCTCGGATGACACGAAGGTCAGAGCTTTCCAGAG, the PBM binding z-score is -0.814.

In the case of ATCTCTAGGTAAAATTTCAGTGAATCCCGAGGAT, the PBM binding z-score was 1.87.

In the case of CATACAGGGTCAGCTAGGCGAGAGTAGGGACGGC, the PBM binding z-score stood at 0.468.

GAAACGAGGGCAAGTTGATAGCAGAGTTTGATGG registered a PBM binding z-score of 0.387.

In turn, GCATATAGGTAATACAAGGTGAAAATCCGATTGT came in with a PBM binding z-score of 0.777.

The sequence CCTAGTTGGTCAGGAGGTCAGACACCGGATATGA displayed a PBM binding z-score of 0.265.

As to CCTTACGGCTCACGAGGTTATAGCACGACGAGCG, the PBM binding z-score was 0.282.

CCTCGGAGGAGAACAGGAGGTCAGAGCTGCCAGA had a PBM binding z-score of -1.78.

In turn, TAGCCTTGGTCATGCGGGCCAGTATAGTGTCGGC returned a PBM binding z-score of -0.0984.

Regarding AGAATGAGTTTACCAAAGATCAGGGAAACGCTTG, the PBM binding z-score was -0.0652.

In turn, ACTCGGAGGACAAAGGTCTGAGCTACGCCAGTGA gave a PBM binding z-score of -1.15.

Sequence TTACCAAGGGGAAAGGTCGTTGATGCACGCCTTG yielded a PBM binding z-score of 0.0839.

The sequence CCTACTGGGCCACGAATGGTCATTGATTCAGTGA registered a PBM binding z-score of 0.085.

With CGTCAAAGTTCAACTAAGGAAACGTAAAGCACGC, the PBM binding z-score turned out to be 0.369.

As for TCTTGTAGATCAAGGAGGTTAAGAAAGCCTGAGT, the PBM binding z-score came to 0.0101.

AATACAGGGTCACTAGGACAGAGTAGGTACGAAT registered a PBM binding z-score of 3.05.

As to GTTCGGAGGACAAGGTCAGAGCTTTGTCCGTAGA, the PBM binding z-score is -1.19.

The sequence TGAATGAGGTTAAAGATCAGGTAACGTGGCGTCG had a PBM binding z-score of 0.742.

Regarding AATACAGGGTCACTAGGCCAGATTAGGTACGAAT, the PBM binding z-score is 3.15.

For the sequence GCAGACAGGTGTAACGCAGGTAACTCAGGGTGGC, the PBM binding z-score was -1.52.

Regarding CTACCAAGGTGAACAAGGTCGCTGATTACTATTC, the PBM binding z-score stood at 0.423.

Sequence CTTAGCAGGCCAGGGTCACTCAAGCATTTCGCTT had a PBM binding z-score of -0.865.

With CCTACTGAGCCATTCAGAGGTCATTGATCATATG, the PBM binding z-score is 0.233.

Turning to GGAAAGAGGGCAAGTTGATAGCAGAGTTTGATGG, the PBM binding z-score was -0.108.

ATCTCTAGGTAACAAGTTCAGTGGAAGAGAGGAC showed a PBM binding z-score of 1.34.

As for TCTCGGCGGACACGAAAGGTCAGAGCTCGACATC, the PBM binding z-score was -0.845.

Consider CCTTACTGGTCACTGACAGGTTATAGCATTTGGA, for which the PBM binding z-score is 0.913.

Consider CGACCAAGGTCAGCAGGTCAGTGAAAGCGACGTG, for which the PBM binding z-score was -0.609.

TCTTGTAGATCAACAGAGGTTAAGAAAGTGCGCT yielded a PBM binding z-score of 0.408.

Regarding CCTAGTTGGTCAAGGTCACACTCGCTATAGGTAC, the PBM binding z-score turned out to be 0.878.

The sequence CAAACTAGGTCAAGAGATCAAAGTCCGCTTCCCG gave a PBM binding z-score of 2.4.

Regarding CTACTAAGGTGAACAAGGTCGTTGATTACTATTC, the PBM binding z-score was 0.383.

In turn, CGTCCAAGGTCAAGGCCAGTGAAAGAGACTCGAA had a PBM binding z-score of -0.184.

For the sequence ATCTCTGGGTAAGACTCAGTTCAGTGAAGAACGC, the PBM binding z-score turned out to be 0.645.

With GCTAGTTGGTCAGTAAAAGGACACACACCGGTCG, the PBM binding z-score is -0.305.

As to CCGACTGGGCCAAAAAGGTCATTGATGCCGATAA, the PBM binding z-score is -1.08.

The sequence TAGCCTAGGTCATTCAGGGGCCAGGATAGAAAGC came in with a PBM binding z-score of -0.519.

In turn, GCGACTGGGGCAGCAGCAGGTTACCATAACTTAA gave a PBM binding z-score of -0.983.

The subject of a further assay is PPARg homodimer (NR concentration 180 nM). The description is as above. The gist of the method: as §1
CCCACTGGGGCATAAGGTTACCATAAGCCAGCCC: the PBM binding z-score amounted to 0.0588.

GCTTACGGGTCAAACGTTATAGCATGAATAGAAT had a PBM binding z-score of 1.25.

Take TCTCGGATGACACGAAGGTCAGAGCTTTCCAGAG: the PBM binding z-score was found to be 0.961.

ATCTCTAGGTAAAATTTCAGTGAATCCCGAGGAT: the PBM binding z-score is 0.138.

CATACAGGGTCAGCTAGGCGAGAGTAGGGACGGC: the PBM binding z-score was 1.41.

Sequence GAAACGAGGGCAAGTTGATAGCAGAGTTTGATGG showed a PBM binding z-score of 0.633.

For the sequence GCATATAGGTAATACAAGGTGAAAATCCGATTGT, the PBM binding z-score worked out at 0.494.

CCTAGTTGGTCAGGAGGTCAGACACCGGATATGA yielded a PBM binding z-score of 2.85.

With CCTTACGGCTCACGAGGTTATAGCACGACGAGCG, the PBM binding z-score came out at 0.161.

For the sequence CCTCGGAGGAGAACAGGAGGTCAGAGCTGCCAGA, the PBM binding z-score was determined as 1.58.

Take TAGCCTTGGTCATGCGGGCCAGTATAGTGTCGGC: the PBM binding z-score was -1.18.

The sequence AGAATGAGTTTACCAAAGATCAGGGAAACGCTTG yielded a PBM binding z-score of -0.566.

Regarding ACTCGGAGGACAAAGGTCTGAGCTACGCCAGTGA, the PBM binding z-score came to 0.144.

In turn, TTACCAAGGGGAAAGGTCGTTGATGCACGCCTTG returned a PBM binding z-score of 1.27.

CCTACTGGGCCACGAATGGTCATTGATTCAGTGA gave a PBM binding z-score of 0.236.

Regarding CGTCAAAGTTCAACTAAGGAAACGTAAAGCACGC, the PBM binding z-score turned out to be 3.9.

TCTTGTAGATCAAGGAGGTTAAGAAAGCCTGAGT returned a PBM binding z-score of 0.474.

On to AATACAGGGTCACTAGGACAGAGTAGGTACGAAT, for which the PBM binding z-score was 2.54.

As for GTTCGGAGGACAAGGTCAGAGCTTTGTCCGTAGA, the PBM binding z-score turned out to be 1.25.

TGAATGAGGTTAAAGATCAGGTAACGTGGCGTCG had a PBM binding z-score of 0.811.

AATACAGGGTCACTAGGCCAGATTAGGTACGAAT showed a PBM binding z-score of 2.45.

The sequence GCAGACAGGTGTAACGCAGGTAACTCAGGGTGGC came in with a PBM binding z-score of -1.12.

Sequence CTACCAAGGTGAACAAGGTCGCTGATTACTATTC had a PBM binding z-score of 0.663.

CTTAGCAGGCCAGGGTCACTCAAGCATTTCGCTT yielded a PBM binding z-score of 0.785.

With CCTACTGAGCCATTCAGAGGTCATTGATCATATG, the PBM binding z-score amounted to 3.19.

GGAAAGAGGGCAAGTTGATAGCAGAGTTTGATGG registered a PBM binding z-score of 1.67.

On to ATCTCTAGGTAACAAGTTCAGTGGAAGAGAGGAC, for which the PBM binding z-score is 1.43.

TCTCGGCGGACACGAAAGGTCAGAGCTCGACATC: the PBM binding z-score is 1.83.

As for CCTTACTGGTCACTGACAGGTTATAGCATTTGGA, the PBM binding z-score stood at 1.46.

On to CGACCAAGGTCAGCAGGTCAGTGAAAGCGACGTG, for which the PBM binding z-score worked out at 2.7.

On to TCTTGTAGATCAACAGAGGTTAAGAAAGTGCGCT, for which the PBM binding z-score came out at 0.896.

On to CCTAGTTGGTCAAGGTCACACTCGCTATAGGTAC, for which the PBM binding z-score was determined as 3.44.

On to CAAACTAGGTCAAGAGATCAAAGTCCGCTTCCCG, for which the PBM binding z-score is 2.15.

CTACTAAGGTGAACAAGGTCGTTGATTACTATTC showed a PBM binding z-score of 1.12.

In turn, CGTCCAAGGTCAAGGCCAGTGAAAGAGACTCGAA displayed a PBM binding z-score of 2.5.

As to ATCTCTGGGTAAGACTCAGTTCAGTGAAGAACGC, the PBM binding z-score is 0.772.

Sequence GCTAGTTGGTCAGTAAAAGGACACACACCGGTCG showed a PBM binding z-score of 0.811.

As to CCGACTGGGCCAAAAAGGTCATTGATGCCGATAA, the PBM binding z-score is 2.17.

As for TAGCCTAGGTCATTCAGGGGCCAGGATAGAAAGC, the PBM binding z-score came to 1.31.

Turning to GCGACTGGGGCAGCAGCAGGTTACCATAACTTAA, the PBM binding z-score is -0.687.
